DAX1 inh-1: DAX1 (NR0B1) inhibition, primary screen; HEK293T StAR-luciferase reporter, SF-1/DAX-1 repression relief; inhibition, % at 6.8 µM; hit rate 1.1% among 370,000; AID 652010;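 active = inhibition above the mean over all tested compounds plus 3 SD, cut at about 3.6% in these data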;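 also: 0% = DAX-1 cells with DMSO and 100% = cells lacking DAX-1 with DMSO; higher inhibition means more luminescence from relief of DAX-1 repression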
hgDAF12 agonist: hgDAF-12 agonism, primary luciferase screen. HEK293 GAL4-hgDAF12 UAS-luciferase reporter, agonist luminescence; normalized to butyrate control. activation, % at 6.8 µM. hit rate 1.8% among 370,000;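 active = activation above a cutoff set at the mean of all screened compounds plus 3 SD, cut at about 10% in these data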;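 also: 0% = DMSO wells and 100% = sodium butyrate wells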
DAX1 inh-2: NR0B1 (DAX1) inhibition | P51843 | HEK293 Gal4-DAX1 luciferase reporter, luminescence | inhibition, % at 6.75 µM | hit rate 0.99% among 340,000 | AID 504766;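 active = inhibition above the mean over all tested compounds plus 3 SD, cut at about 4.2% in these data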;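 also: 0% = DAX1-transfected cells with DMSO and 100% = empty-vector control cells with DMSO; inhibition shows as a rise in luminescence from relieved DAX1 repression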
Target sequence (P51843 207-470 limits assumed): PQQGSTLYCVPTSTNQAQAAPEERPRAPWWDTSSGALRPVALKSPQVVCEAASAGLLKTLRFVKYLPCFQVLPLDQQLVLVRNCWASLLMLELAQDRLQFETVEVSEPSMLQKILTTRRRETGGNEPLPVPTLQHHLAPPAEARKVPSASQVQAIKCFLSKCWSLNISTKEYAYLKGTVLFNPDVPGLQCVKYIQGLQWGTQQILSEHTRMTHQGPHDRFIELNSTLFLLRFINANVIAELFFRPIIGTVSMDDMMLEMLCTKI
ssDAF12 agonist: activates DAF-12 receptor from parasite S. stercoralis. HEK293 ssDAF-12/GRIP1 lit1-tk-luc reporter, luminescence; % of 3 µM dafachronic acid response. activation, % at 6.8 µM. hit rate 1% among 370,000;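 active = activation above the mean over all tested compounds plus 3 SD, cut at about 0.9% in these data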;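 also: 0% = DMSO-only wells and 100% = 3 µM delta7-dafachronic acid wells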
SMARCA2 activ: increases SMARCA2 function in MMTV reporter cells. AID 652017. MG213 cells, MMTV-luciferase reporter, dexamethasone, overnight. activation, % at 9.1 µM. hit rate 1% among 370,000; in the data active = activation above about 7.8%;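 also: 0% = vehicle wells and 100% = reference activator wells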
hcDAF12 agonist: H. contortus DAF-12 activation, primary screen; HEK293 hcDAF-12 lit1-tk-luc reporter, luminescence; 0% DMSO, 100% Δ7-dafachronic acid; activation, % at 6.8 µM; hit rate 1.4% among 370,000; AID 652067;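 active = activation above the mean of all tested compounds plus 3 SD, cut at about 5.5% in these data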;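 also: 100% = response to 3 µM Δ7-dafachronic acid high control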
LXRb hcDAF ctr: LXR-beta agonism as hcDAF-12 counter-screen. HEK293 Gal4-LXR tk-luc reporter, luminescence, 24 h; normalized: DMSO 0%, positive control 100%. AID 743027. activation, % at 6.8 µM. shares compounds with hcDAF12 agonist. 3,400 tested, under 10 active;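 active = mean percent activation of the reporter above a cutoff set as the average over tested compounds plus their standard deviation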
hcDAF12 conf: hcDAF-12 agonism, confirmation assay; shares compounds with hcDAF12 agonist; HEK293 hcDAF-12 lit1-tk-luc reporter, luminescence; % of Δ7-dafachronic acid response; activation, % at 6.8 µM; hit rate 61% among 3,400; AID 743032;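 active = mean activation across triplicate tests above the threshold derived from the earlier primary screen, cut at about 5.5% in these data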;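 also: 0% = DMSO only wells and 100% = 3 µM Δ7-dafachronic acid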
* = called active by the depositor; . = no result given. Only some compounds are listed: those with a hit (about 4.8% of all), similar ones and a draw of the others.

SMILES | DAX1 inh-1 | hgDAF12 agonist | DAX1 inh-2 | ssDAF12 agonist | SMARCA2 activ | hcDAF12 agonist | LXRb hcDAF ctr | hcDAF12 conf
Cc1cc(C)c2[nH]c(=O)c(C(c3nnnn3C(C)(C)C)N(Cc3ccco3)CC3CCCO3)cc2c1 (stereo not given) | 0 | 0 | 1 | 0 | -2 | -2 | . | .
Cc1cccc2c(N=Nc3ccccc3)c(O)[nH]c12 | 2 | 22* | 5.4* | 4.4* | 3 | 14* | 2 | 21*
O=C(NCc1ccco1)c1cc(-c2cccc(Cl)c2)on1 | 0 | 1 | 1 | -1 | -1 | -1 | . | .
CCCCCSc1nc2c(c(=O)[nH]c(=O)n2C)n1CC | -1 | -3 | 1 | -1 | 1 | -1 | . | .
CCCOc1cccc(C(=O)Nc2cccc3ncccc23)c1 | -1 | 0 | -1 | -1 | 2 | -2 | . | .
Nc1ccc(-c2cnc3ccccc3n2)cc1 | 2 | 11* | . | 0 | 5 | 7.1* | 2 | 7.5*
Cc1cccc2sc(NS(=O)(=O)c3ccccc3)nc12 | 0 | 0 | 1 | 0 | 1 | 12* | 0 | 2
COc1ccc(/C=C2\Oc3ccccc3C2=O)cc1 | 2 | 10* | -2 | 0 | 4 | 7.2* | 1 | 5
COc1cc(C(=O)NC(=S)Nc2ccc3c(c2)OCO3)cc(OC)c1OC | 0 | 4 | . | -1 | 5 | -1 | . | .
CN(c1ccccc1)S(=O)(=O)c1ccc(C(=O)Nc2nnc(C3CC3)o2)cc1 | 0 | 1 | 1 | -1 | -4 | 7.2* | 0 | 0
CCOc1ccc(-c2cn(-c3ccc(OC)cc3)c(SC)n2)cc1 | 2 | 11* | 0 | -1 | 3 | 7.0* | 0 | 2
Cc1ccc(C(=O)Nc2ccn(Cc3ccc(F)cc3)n2)o1 | 1 | 2 | 2 | 0 | 0 | 6.9* | 0 | 3
CCCCn1c(N)c(N(CCOC)C(=O)COc2ccc(OCC)cc2)c(=O)[nH]c1=O | 0 | -3 | 1 | -1 | -5 | 1 | . | .
Nc1nc2ncccn2c1-c1ccc(C(F)(F)F)cc1 | -1 | -2 | . | 0 | 0 | 6.9* | 0 | -1
COc1ccccc1C(=O)NC(=O)Nc1cccc(Cl)c1 | 2 | 14* | 4 | 1 | 7 | 13* | 2 | 18*
CC(C)(C)c1ccc(OCc2ccc(C(=O)Nc3cccnc3)o2)cc1 | 0 | 4 | 0 | -1 | -2 | -3 | . | .
O=C(Nc1ccc2c(c1)OCO2)c1ccc(Br)o1 | 3 | 13* | 1 | 0 | 6 | 9.0* | 0 | 5
O=C/C(=C\Nc1ccccn1)c1nc2cc(Cl)ccc2o1 | 1 | 2 | 2 | 0.9* | 7 | 6.8* | 0 | 4
Nc1ccc2nc(-c3ccc(-c4nc5ccc(N)cc5[nH]4)cc3)[nH]c2c1 | 0 | -2 | . | -2 | -3 | -1 | . | .
CCOC(=O)c1cc(-c2ccccc2)n(CC(=O)O)c1C | 0 | 0 | 0 | -2 | -1 | 0 | . | .
O=C(Nc1ccc(Cl)cn1)c1ccc2ccccc2n1 | 0 | 7 | 2 | 1.4* | 4 | 7.8* | 1 | 17*
O=C1C(C=Nc2ccccc2)=C(O)c2ccccc21 | 4.5* | 13* | -1 | 1.8* | 5 | 16* | 2 | 11*
C=CCN1C(=O)[C@H]2CCC=C[C@H]2[C@@H]1c1cccc(C)c1 | 0 | 0 | -1 | 0 | -3 | -1 | . | .
Cc1ccc(CC(=O)Nc2nc3c(s2)CCCC3)cc1 | -1 | -6 | -2 | -1 | 0 | -1 | . | .
Cc1nc2ccccc2nc1CN1CCN(Cc2ccc(F)c(F)c2)C(CCO)C1 (stereo not given) | 0 | -3 | 1 | 0 | 2 | 2 | . | .
O=C(C[n+]1cccc(C(=O)Nc2ccccc2)c1)c1ccc(Cl)cc1 | 0 | 3 | . | 0 | 0 | 1 | . | .

Compound activity (PubChem)
